Results filed as inconclusive are left out. A call without a number means that no potency is given here. Activity calls are given as the source filed them. Calls follow the shape of the full dose curve.
Potency is read from the fitted curve at half-maximal effect.

Test system in one assay: not listed separately
Briefly: Natriuretic polypeptide receptor (hNpr1) antagonism - Pilot counterscreen GloSensor control cell line (AID 1347045). The conditions noted are these: HEK293 cGMP GloSensor cells, SNP-stimulated luminescence, 20 min; series mostly up to 38.3 µM. Summed up: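 HEK293 cGMP-sensor cells; 2% GloSensor reagent 2 h RT; LOPAC compounds in 1:5 titrations 30-50 min; 50 uM SNP 20 min; luminescence pre-read and post-read.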
As to `Nc1ncnc2c1ncn2[C@@H]1O[C@H](COP(=O)(O)CP(=O)(O)OP(=O)(O)O)[C@@H](O)[C@H]1O`, the Potency result is “inactive”. The same measure, in the same setting: under `CN(C)c1nc2c(Br)c(Br)c(Br)c(Br)c2[nH]1` stands “inactive”; under `O=C1C(SCCO)=C(SCCO)C(=O)c2ccccc21`, 2.07 µM (active). For the compound `CCN(CC)c1ncnc2c1ncn2[C@@H]1O[C@H](COP(=O)(O)OP(=O)(O)C(Br)(Br)P(=O)(O)O)[C@@H](O)[C@H]1O`, the Potency result is “inactive”. On the same count and under the same terms, under `NC(=S)c1ccc[n+]([C@@H]2O[C@@H](COP(=O)([O-])OP(=O)(O)OC[C@H]3O[C@@H](n4cnc5c(N)ncnc54)[C@H](OP(=O)(O)O)[C@@H]3O)C(O)C2O)c1` (stereo partly specified) stands “inactive”; under `Nc1nc(Cl)nc2c1ncn2[C@@H]1O[C@H](COP(=O)(O)OP(=O)(O)OP(=O)(O)O)[C@@H](O)[C@H]1O`, “inactive”; under `Cc1nc2sccn2c(=O)c1CCN1CCC(=C(c2ccccc2)c2ccc(F)cc2)CC1`, “inactive”. Same read-out and setting: under `CNC(=O)[C@H]1O[C@@H](n2cnc3c(NCc4cccc(I)c4)ncnc32)[C@H](O)[C@@H]1O` stands “inactive”; under `CCCCN1CCC(n2c(=O)[nH]c3ccccc32)CC1`, “inactive”; under `CO/N=C(\C(=O)N[C@@H]1C(=O)N2C(C(=O)O)=C(COC(C)=O)CS[C@H]12)c1csc(N)n1`, “inactive”. On the same count and under the same terms, next, `CN1CCC[C@H]1c1cccnc1`: “inactive”; `CC(C)(C)c1ccc(S(=O)(=O)/C=C/C#N)cc1`: 6.56 µM (active). Regarding `CN(C)c1ccc(/C=C2\C(=O)Nc3ccccc32)cc1`, the Potency was 4.14 µM (active). On the same count and under the same terms, next, `O=C1O/C(=C/Br)CCC1c1cccc2ccccc12` (stereo unspecified): 16.5 µM (active).

Regarding `CN1CCc2cccc3c2C1Cc1ccc(O)c(O)c1-3` (stereo unspecified), the Potency entry is “inactive”. On the same count and under the same terms, under `Cc1ccc(O)c(N=Nc2ccccc2)n1` stands 7.36 µM (active); under `NC(=O)C1=CN(C2OC(COP(=O)(O)OP(=O)(O)OC[C@H]3O[C@@H](n4cnc5c(N)ncnc54)[C@H](OP(=O)(O)O)[C@@H]3O)C(O)C2O)C=CC1` (stereo partly specified), “inactive”.

Turning to `Nc1ncnc2c1ncn2[C@@H]1O[C@H](COP(=O)(O)OP(=O)(O)OP(=O)(O)OP(=O)(O)OC[C@@H]2O[C@H](n3cnc4c(N)ncnc43)[C@@H](O)[C@H]2O)[C@@H](O)[C@H]1O`, the Potency entry is “inactive”. `O=C1NC(=O)/C(=C/c2ccc3nccnc3c2)S1`: the Potency result was “inactive”. Still for that read-out and setting: next, `CN1[C@@H](CC(=O)c2ccccc2)CCC[C@H]1C[C@H](O)c1ccccc1`: “inactive”; `NCCSSCCN`: “inactive”; `Cc1ccc(S(=O)(=O)/C=C/C#N)cc1`: 9.27 µM (active). Consider `O=C(O)[C@@H]1C[C@H](C(=O)O)N1`, for which the Potency result was “inactive”. As for `N.N.O=C(O)C1(C(=O)O)CCC1.[Pt]`, the Potency entry was “inactive”. Turning to `CN1C2CCC1CC(OC(=O)C(O)c1ccccc1)C2` (stereo unspecified), the Potency result was “inactive”. For `CC(C)CC(NP(=O)(O)O[C@@H]1O[C@@H](C)[C@H](O)[C@@H](O)[C@H]1O)C(=O)NC(Cc1c[nH]c2ccccc12)C(=O)O` (stereo partly specified), the Potency entry is “inactive”.

On to `CC(=O)SCC[N+](C)(C)C`, for which the Potency entry is “inactive”. For `NC(CCCP(=O)(O)O)C(=O)O` (stereo unspecified), the Potency entry was “inactive”. With `CCc1c(C(=O)NCCc2ccc(N3CCCCC3)cc2)[nH]c2ccc(Cl)cc12`, the Potency result is “inactive”. With `C[N+]1(C)CCC(OC(=O)C(c2ccccc2)c2ccccc2)CC1`, the Potency entry is “inactive”.

As for `O=c1[nH]c2cc(Cl)c(Cl)cc2[nH]c1=O`, the Potency entry was “inactive”. Same read-out and setting: next, `N#C/C(=C\c1ccc(O)c(O)c1)C(=O)c1ccc(O)c(O)c1`: “inactive”. On the same count and under the same terms, under `NCCNC(=O)c1ncsc1-c1cccc(F)c1` stands “inactive”.

In a further assay the target is Atrial natriuretic peptide receptor 1 (Homo sapiens) (UniProt P16066). Briefly: Natriuretic polypeptide receptor (hNpr1) antagonism - Pilot screen (AID 1347049).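 Also: HEK293 cells with hNpr1 and GloSensor cGMP luciferase stimulated by 0.1 nM hNppA; agonist-evoked cGMP luminescence read 20 min after hNppA addition.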 Particulars: hNpr1 cells, antagonist mode cGMP read-out; series mostly up to 57.5 µM. In outline: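 Cells expressing receptor plus cGMP biosensor are seeded and incubated overnight at 37C, then loaded with GloSensor reagent (2% final) at room temperature for 2 h. Library compounds go on for 30 min. A pre-read precedes agonist (hNppA, 0.1 nM final) and a 20-min readout.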
Sequence of Atrial natriuretic peptide receptor 1 (Homo sapiens) (P16066 whole entry, looked up): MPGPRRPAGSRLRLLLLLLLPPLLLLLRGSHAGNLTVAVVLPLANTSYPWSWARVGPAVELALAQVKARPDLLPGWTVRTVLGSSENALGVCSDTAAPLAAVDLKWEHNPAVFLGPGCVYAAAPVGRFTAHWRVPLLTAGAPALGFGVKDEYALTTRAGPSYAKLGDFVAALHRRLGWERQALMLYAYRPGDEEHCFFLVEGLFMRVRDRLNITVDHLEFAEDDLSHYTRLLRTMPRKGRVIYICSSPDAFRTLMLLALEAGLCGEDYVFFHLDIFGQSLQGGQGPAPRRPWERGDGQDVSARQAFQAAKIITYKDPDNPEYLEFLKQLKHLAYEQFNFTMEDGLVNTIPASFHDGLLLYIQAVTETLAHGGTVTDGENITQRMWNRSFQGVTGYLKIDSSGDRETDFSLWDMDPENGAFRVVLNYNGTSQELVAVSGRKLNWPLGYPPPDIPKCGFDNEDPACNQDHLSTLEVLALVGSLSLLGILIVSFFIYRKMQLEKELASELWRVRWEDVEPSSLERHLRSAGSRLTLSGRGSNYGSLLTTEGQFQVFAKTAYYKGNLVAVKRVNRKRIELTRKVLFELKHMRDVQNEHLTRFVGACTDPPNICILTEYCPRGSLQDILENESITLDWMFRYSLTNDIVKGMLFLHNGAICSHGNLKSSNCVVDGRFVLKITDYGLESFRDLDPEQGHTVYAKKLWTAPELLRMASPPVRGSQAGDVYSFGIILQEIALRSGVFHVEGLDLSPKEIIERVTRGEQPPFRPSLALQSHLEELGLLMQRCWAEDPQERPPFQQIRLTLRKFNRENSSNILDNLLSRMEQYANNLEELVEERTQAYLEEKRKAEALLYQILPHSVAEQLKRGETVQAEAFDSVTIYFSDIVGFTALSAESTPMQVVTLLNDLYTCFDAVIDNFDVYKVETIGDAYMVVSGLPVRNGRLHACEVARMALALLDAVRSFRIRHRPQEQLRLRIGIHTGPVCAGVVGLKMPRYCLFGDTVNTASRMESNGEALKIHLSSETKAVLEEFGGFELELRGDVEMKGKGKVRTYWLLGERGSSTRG
For `Nc1ncnc2c1ncn2[C@@H]1O[C@H](COP(=O)(O)CP(=O)(O)OP(=O)(O)O)[C@@H](O)[C@H]1O`, the Potency entry is “inactive”. Consider `O=C(O)c1cc(=O)c2ccccc2[nH]1`, for which the Potency result is “inactive”. In the case of `CN(C)c1nc2c(Br)c(Br)c(Br)c(Br)c2[nH]1`, the Potency result is “inactive”. Same read-out and setting: under `O=C1C(SCCO)=C(SCCO)C(=O)c2ccccc21` stands 5.36 µM (active). In the case of `O=S(=O)(c1cccc2c(I)cccc12)N1CCCNCC1`, the Potency result is “inactive”. As to `CCN(CC)c1ncnc2c1ncn2[C@@H]1O[C@H](COP(=O)(O)OP(=O)(O)C(Br)(Br)P(=O)(O)O)[C@@H](O)[C@H]1O`, the Potency result was “inactive”. Take `NC(=S)c1ccc[n+]([C@@H]2O[C@@H](COP(=O)([O-])OP(=O)(O)OC[C@H]3O[C@@H](n4cnc5c(N)ncnc54)[C@H](OP(=O)(O)O)[C@@H]3O)C(O)C2O)c1` (stereo partly specified): the Potency result was “inactive”.

For `Nc1nc(Cl)nc2c1ncn2[C@@H]1O[C@H](COP(=O)(O)OP(=O)(O)OP(=O)(O)O)[C@@H](O)[C@H]1O`, the Potency result was “inactive”.

As for `Cc1nc2sccn2c(=O)c1CCN1CCC(=C(c2ccccc2)c2ccc(F)cc2)CC1`, the Potency entry is “inactive”. For `CN1CCc2ccccc2Cc2[nH]c3ccccc3c2CC1`, the Potency result was “inactive”. Consider `CNC(=O)[C@H]1O[C@@H](n2cnc3c(NCc4cccc(I)c4)ncnc32)[C@H](O)[C@@H]1O`, for which the Potency result was “inactive”. With `CCCCN1CCC(n2c(=O)[nH]c3ccccc32)CC1`, the Potency result was “inactive”. Turning to `CO/N=C(\C(=O)N[C@@H]1C(=O)N2C(C(=O)O)=C(COC(C)=O)CS[C@H]12)c1csc(N)n1`, the Potency entry was “inactive”. With `CN1CCC[C@H]1c1cccnc1`, the Potency entry was “inactive”.

`CC(C)(C)c1ccc(S(=O)(=O)/C=C/C#N)cc1`: the Potency is 12 µM (active). Regarding `CN(C)c1ccc(/C=C2\C(=O)Nc3ccccc32)cc1`, the Potency was 1.2 µM (active).

For the compound `NC[C@H]1O[C@@H](n2cnc3c(N)ncnc32)[C@H](O)[C@@H]1O`, the Potency result was “inactive”.

Consider `O=C1O/C(=C/Br)CCC1c1cccc2ccccc12` (stereo unspecified), for which the Potency is 19 µM (active). For `CN1CCc2cccc3c2C1Cc1ccc(O)c(O)c1-3` (stereo unspecified), the Potency entry was “inactive”.

As to `Cc1ccc(O)c(N=Nc2ccccc2)n1`, the Potency is 16.9 µM (active). For `NC(=O)C1=CN(C2OC(COP(=O)(O)OP(=O)(O)OC[C@H]3O[C@@H](n4cnc5c(N)ncnc54)[C@H](OP(=O)(O)O)[C@@H]3O)C(O)C2O)C=CC1` (stereo partly specified), the Potency result was “inactive”. Consider `Nc1ncnc2c1ncn2[C@@H]1O[C@H](COP(=O)(O)OP(=O)(O)OP(=O)(O)OP(=O)(O)OC[C@@H]2O[C@H](n3cnc4c(N)ncnc43)[C@@H](O)[C@H]2O)[C@@H](O)[C@H]1O`, for which the Potency entry is “inactive”. `O=C1NC(=O)/C(=C/c2ccc3nccnc3c2)S1`: the Potency entry was “inactive”. Turning to `CN1[C@@H](CC(=O)c2ccccc2)CCC[C@H]1C[C@H](O)c1ccccc1`, the Potency entry was “inactive”. As for `NCCSSCCN`, the Potency entry was “inactive”.

On to `Cc1ccc(S(=O)(=O)/C=C/C#N)cc1`, for which the Potency entry was “inactive”. On the same count and under the same terms, under `O=C(O)[C@@H]1C[C@H](C(=O)O)N1` stands “inactive”. Take `N.N.O=C(O)C1(C(=O)O)CCC1.[Pt]`: the Potency result is “inactive”. `CN1C2CCC1CC(OC(=O)C(O)c1ccccc1)C2` (stereo unspecified): the Potency result was “inactive”. Same read-out and setting: under `CC(C)CC(NP(=O)(O)O[C@@H]1O[C@@H](C)[C@H](O)[C@@H](O)[C@H]1O)C(=O)NC(Cc1c[nH]c2ccccc12)C(=O)O` (stereo partly specified) stands “inactive”. As for `CC(=O)SCC[N+](C)(C)C`, the Potency result was “inactive”.

In the case of `OCC1O[C@H]([S-])[C@H](O)[C@@H](O)[C@@H]1O.[Au+]` (stereo partly specified), the Potency entry was “inactive”. Regarding `NC(CCCP(=O)(O)O)C(=O)O` (stereo unspecified), the Potency result is “inactive”.

For `CCc1c(C(=O)NCCc2ccc(N3CCCCC3)cc2)[nH]c2ccc(Cl)cc12`, the Potency result was “inactive”.

As for `C[N+]1(C)CCC(OC(=O)C(c2ccccc2)c2ccccc2)CC1`, the Potency entry was “inactive”. Same read-out and setting: next, `O=c1[nH]c2cc(Cl)c(Cl)cc2[nH]c1=O`: “inactive”. Consider `N#C/C(=C\c1ccc(O)c(O)c1)C(=O)c1ccc(O)c(O)c1`, for which the Potency entry is “inactive”. Turning to `NCCNC(=O)c1ncsc1-c1cccc(F)c1`, the Potency entry is “inactive”.
